# Tested on: Caenorhabditis elegans L1 (N2)
# Experiment: survival and reproduction score of C. elegans L1 (0: 0-10 living worms, 1: 11-20, 2: 21-50, 3: >50, 4: overgrown) (score 0-4); higher = more worms, less nematicidal, active = 1 or less; extreme values may be limits of the assay
# Conditions: 60 µM; 6 days; temperature: 20 °C
# Outline: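 Worm survival and reproduction were recorded as an ordinal score of living worms per well, read under a dissection microscope. Each 96-well well held about 20 synchronized C. elegans N2 L1s with E. coli HB101 in liquid NGM and compound at 60 µM final (0.6% v/v DMSO), sealed and shaken at 200 rpm, 20 °C, for 6 days. Scores ranged from 0 (0–10 worms) to 4 (overgrown, starved) and were the mean of two biological replicates.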
row,Compound,survival and reproduction score
1,c1ccc2c(OCc3nc(-c4ccncc4)no3)cccc2c1,4 (inactive)
2,CC(C)C(=O)Nc1ccccc1-c1nc(-c2cccnc2)no1,0 (active)
3,COc1ccccc1CC(=O)Nc1ccc(-c2noc(-c3ccccc3C)n2)cc1,4 (inactive)
4,c1coc(-c2nc(-c3cccs3)no2)c1,0 (active)
5,COc1cccc(-c2noc(COc3cc(C)cc(C)c3)n2)c1,4 (inactive)
6,O=C(CSc1nnc(-c2ccccc2Cl)o1)Nc1ccccn1,4 (inactive)
7,Brc1ccc(-c2noc(-c3cccs3)n2)cc1,0 (active)
8,Cc1ccc(OCc2nc(-c3ccc(Cl)cc3)no2)cc1C,4 (inactive)
9,CCOc1ccc(NC(=O)CSc2nnc(-c3ccccc3Cl)o2)cc1,4 (inactive)
10,CCCSc1nnc(-c2ccc(Cl)cc2Cl)o1,0 (active)
11,Cc1ccc(-c2nc(-c3ccncc3)no2)cc1Cl,0 (active)
12,Cc1cccc(OC(C)c2nc(-c3cccnc3)no2)c1 (centres undefined),4 (inactive)
13,Cn1c(SCc2cccc(F)c2)nnc1-c1ccco1,4 (inactive)
14,COc1nc2ccc(C)cc2cc1-c1noc(-c2ccncc2)n1,4 (inactive)
15,Cc1ccc(C(=O)Nc2ccccc2-c2nc(-c3ccncc3)no2)cc1C,4 (inactive)
16,Cc1ccc(SC(C)c2nc(-c3ccncc3)no2)cc1 (centres undefined),4 (inactive)
17,Cc1ccccc1-c1nnc(SCc2ccc(F)cc2)o1,3.5 (inactive)
18,Ic1ccc(-c2nc(-c3cccnc3)no2)cc1,0 (active)
19,COc1ccc(-c2nnc(SCC(=O)c3ccc4ccccc4c3)o2)cc1,4 (inactive)
20,O=C(CSc1nnc(-c2ccccc2)o1)Nc1cccc(F)c1,4 (inactive)

row,Compound,survival and reproduction score
1,Cc1cccc(-c2noc(COc3ccc(C)cc3C)n2)c1,4 (inactive)
2,COc1ccc(Cl)cc1-c1noc(COc2ccc(Cl)cc2)n1,4 (inactive)
3,COc1ccccc1OCc1nc(-c2ccc(Cl)cc2)no1,4 (inactive)
4,Cc1cc(OC(C)c2nc(-c3ccccn3)no2)ccc1Cl (centres undefined),2 (inactive)
5,O=C(CSc1nnc(-c2ccccc2)o1)Nc1ccc(F)cc1F,4 (inactive)
6,COc1ccc(-c2noc(COc3ccc(C)cc3Br)n2)cc1,4 (inactive)
7,Cc1cccc(-c2nnc(SCC(=O)Nc3ccccc3F)o2)c1,4 (inactive)
8,Clc1ccc(-c2noc(-c3ccccc3Br)n2)cc1,3 (inactive)
9,COc1ccc(-c2noc(-c3ccc(Cl)cc3)n2)cc1,3 (inactive)
10,Clc1ccc(OCc2nc(-c3ccccc3)no2)c(Br)c1,1 (active)
11,Cc1csc(NC(=O)CSc2nnc(-c3cccc(Cl)c3)o2)n1,4 (inactive)
12,COc1cccc(-c2noc(COc3ccccc3Cl)n2)c1,4 (inactive)
13,Cc1cccc(OCc2nc(-c3ccccc3Cl)no2)c1,4 (inactive)
14,CCOC(=O)c1c(NC(=O)CSc2nnc(-c3ccc(Cl)cc3)o2)sc(C(C)=O)c1C,4 (inactive)
15,Clc1ccc(-c2noc(-c3ccccc3Cl)n2)cc1,3 (inactive)
16,COc1ccc(Cl)cc1-c1noc(-c2cccc(C)c2)n1,4 (inactive)
17,COc1nc(-c2ccccc2)ccc1-c1noc(-c2ccco2)n1,1 (active)
18,Cc1cc(C)c(OCc2nc(-c3ccncc3)no2)c(C)c1,4 (inactive)
19,Cc1cccc(OCc2nc(-c3ccc(-n4cccc4)cc3)no2)c1,4 (inactive)

# — the supplement of paper PMC11219838
